Results with a measured potency or affinity are listed apart. Results filed as inconclusive are left out. Activity calls are given as the source filed them. No rule for the calls is given here.
Assay: THP-1 cell cytotoxicity, cytotoxicity control, set 6 (AID 602433)

Row | SMILES | outcome
1 | O=C(CSc1nc2c(c(=O)[nH]1)CCCC2)NC1CCCCC1 | inactive
2 | O=C(CSc1nc2c(c(=O)[nH]1)CCC2)NC1CCCCC1 | inactive
3 | O=C(c1ccc(CNc2c(N3CCCC3)c(=O)c2=O)cc1)N1CCC(c2ccccc2)CC1 | inactive
4 | O=C(c1ccc(CNc2c(N3CCOCC3)c(=O)c2=O)cc1)N1CCN(c2ccccc2)CC1 | inactive
5 | CC(C)CCNC(=O)CSc1nc2c(c(=O)[nH]1)CCCCC2 | inactive
6 | COC(=O)C(Cc1ccccc1)NC(=O)CSc1nc2ccccc2c(=O)[nH]1 (stereo not drawn) | inactive
7 | O=C(c1ccc(CNc2c(N3CCCC3)c(=O)c2=O)cc1)N1CCN(c2ccccc2)CC1 | inactive
8 | O=C(NCc1ccc(C(=O)N2CCN(c3ccccc3)CC2)cc1)NC1CCCCC1 | inactive

Source: PubChem BioAssay AID602433 (Southern Research Specialized Biocontainment Screening …, 2012)
